Screening data: PubChem BioAssay, National Center for Advancing Translational Sciences (NCATS)
The list is not random: actives were taken first. Their share in the collection is about 1.2%.
TrxR1 substrate: substrates of rat thioredoxin reductase 1; AID 588456; purified TrxR1 substrate turnover, NADPH consumption readout; Potency, µM (highest dose often 114 µM), for the others: at the top dose activity change, negative = substrate turnover; 0.01% of 390,000 active; also: nearly all actives have a fitted effect of over 50% in size
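Rat TrxR1, dispensed at 90 nM, was prereduced with 400 uM NADPH (final) for 5 min at ~22 deg C, then incubated with compound 15 min before 400 uM selenite. A first-read NADPH fluorescence drop versus no-compound background flagged substrates.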
NPSR antagonist: antagonists of human neuropeptide S receptor cAMP signaling | Q6W5P4 | CHO-NPSR cells, cAMP TR-FRET, antagonist mode | Potency, µM (top dose mostly 38.3 µM), inactives show top-dose activity change, negative = inhibition, actives largely listed as inhibitors | 1% of 220,000 active | AID 1461; also: nearly all actives have a fitted effect of over 50% in size
Target sequence (Q6W5P4 whole entry, looked up): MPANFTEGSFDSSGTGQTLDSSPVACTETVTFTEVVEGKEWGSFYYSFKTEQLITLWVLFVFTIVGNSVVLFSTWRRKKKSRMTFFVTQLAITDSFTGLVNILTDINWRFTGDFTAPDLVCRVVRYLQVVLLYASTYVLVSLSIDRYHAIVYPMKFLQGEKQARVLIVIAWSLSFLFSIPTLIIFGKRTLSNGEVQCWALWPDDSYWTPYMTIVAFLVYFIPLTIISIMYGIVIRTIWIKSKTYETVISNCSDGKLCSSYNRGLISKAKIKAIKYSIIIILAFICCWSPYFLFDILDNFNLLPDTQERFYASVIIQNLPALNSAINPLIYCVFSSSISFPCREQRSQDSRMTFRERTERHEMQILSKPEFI
TrxR1 inh: blocks rat thioredoxin reductase 1. Potency, µM (series often up to 114 µM), inactives show at the highest dose activity change, negative = inhibition, usual class: inhibitors. 1% of 390,000 active. recombinant rTrxR1, NADPH fluorescence consumption, selenite substrate. AID 588453; also: nearly all actives have a fitted effect of over 65% in size
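Rat TrxR1 (90 nM in the dispensed reagent) was pre-reduced with 400 uM NADPH for 5 min at room temperature, then incubated with compound for 15 min. After 400 uM selenite was added, NADPH fluorescence (Ex 340/Em 450 nm) was followed for 8 min.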
GALK inhibitor: inhibitors of human galactokinase | P51570 | Purified GALK, Kinase-Glo residual ATP luminescence | Potency, µM (titrated, usually from 57.5 µM), for inactives: top-dose activity change, negative = inhibition, actives largely listed as inhibitors | 0.007% of 270,000 active | AID 1868
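5 nM enzyme, 35 uM ATP, 100 uM galactose, 20 mM HEPES pH8.0, 5 mM MgCl2; 1 h RT; residual ATP by Kinase-Glo Plus luminescence, qHTS format.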
An asterisk follows results filed as active; ? = inconclusive; . = no result given; [ ] = another dose, or the depositor's remark. Calls follow the shape of the dose curve; as a rule, active = well fitted curve in the direction sought with a large enough effect; inconclusive = small, poorly fitted or top-dose-only effect, or another doubt; inactive = no such curve, though single readings can be large; an effect the other way counts as inactive or inconclusive. % is scaled to controls: 0 for no effect and ±100 for the full control effect; potency is read from the fitted curve at half-maximal effect.

SMILES | TrxR1 substrate | NPSR antagonist | TrxR1 inh | GALK inhibitor
O=C(NCc1ccco1)/C(=C/c1ccco1)NC(=O)c1ccc(Br)o1 | -7% | -2%[46.1 µM] | 50µM* | 1%
C/C=C(/C)C(=O)Nc1cccc(C2=NOC3(C2)C[C@@H](C(N)=O)N(C(=O)CCCCC)C3)c1 (stereo partly specified) | 11%[57.1 µM] | 22% | 13%[57.1 µM] | -4%
COc1ccc(C(=O)CCN2CCN(c3ccc(OC)cc3)CC2)cc1 | -5%[57.1 µM] | . | 2.8µM* | .
Cc1ccc(S(=O)(=O)NCCOC(=O)Nc2sc(=S)n(C)c2C)cc1 | 3% | -9%[46.1 µM] | 7.1µM* | 2%
COc1cccc(/C(O)=C/C(=O)C(=O)Nc2ccc(S(=O)(=O)NC(C)=O)cc2)c1 | -19% | 22% | 22µM* | .
O=C(Cc1ccc([N+](=O)[O-])cc1)c1c(O)cc(O)cc1O | 4% | -59% | 3.5µM* | 6%
Cc1ccc(-c2nc3cnccn3c2Nc2ccccc2)o1 | 13% | -3%[46.1 µM] | 40µM* | 2%
CCCCS(=O)(=O)/C=C\C=C/S(=O)(=O)CCCC | 9%[57.1 µM] | 5µM* | 3.5µM* | 1%
CCCC(=O)Oc1ccc2[nH]c(C(=O)c3cc4ccccc4[nH]3)cc2c1 | 7% | . | 9% | .
CCc1ccc(C2c3c(oc4ccc(C)cc4c3=O)C(=O)N2c2nc(C)c(C)s2)cc1 (stereo unspecified) | -2% | . | 6% | .
CCCCC(=O)NC(=S)Nc1cccc(NC(=O)c2ccccc2)c1 | 5%[57.1 µM] | -30% | -51% | -1%
O=C(NCc1ccccc1Cl)c1cnc2sc(N3CCOCC3)nn2c1=O | 12%[57.1 µM] | . | 24%[57.1 µM] | .
Cc1ccc(Nc2c(-c3ccc(C)o3)nc3ccccn23)cc1 | 114% | . | ? | .
CC#C[C@]1(O)CC[C@H]2[C@@H]3CCC4=CC(=O)CCC4=C3[C@@H](c3ccc(N(C)C)cc3)C[C@@]21C | ? | 13µM* | ? | -3%
CN(C)CCCN(C(=O)CCc1ccccc1)c1nc2c(F)cccc2s1 | -1% | 9% | 1% | -2%
COc1ccc(N2C(=O)CC(Sc3nnnn3-c3ccc(F)cc3)C2=O)cc1 (stereo unspecified) | 3%[57.1 µM] | -21% | ? | -2%
COc1ccccc1N1C(=O)CC(Sc2n[nH]c(-c3cccc(C)c3)n2)C1=O (stereo unspecified) | 1% | ? | 1.6µM* | 0%
CC(CCc1ccccc1)NC(=O)COC(=O)c1ccc(S(C)(=O)=O)c([N+](=O)[O-])c1 (stereo unspecified) | 2%[57.1 µM] | -48% | 0.79µM* | 10%
COc1cc2nc(N3CCCN(C)CC3)nc(N(C)C)c2cc1OC | -4% | . | -32% | .
Oc1cc(O)c2c(c1)O[C@H](c1ccc(O)c(O)c1)[C@H](O)C2 | 8%[57.1 µM] | . | 3%[57.1 µM] | .
O=C1CCC[C@@H]2CC(Nc3ccccc3)C[C@@H]3CCN1[C@H]23 (stereo partly specified) | 3% | . | 16% | .
Cn1c(N)c(C(=O)CCl)c(=O)n(Cc2ccccc2)c1=O | 10%[57.1 µM] | -13% | 13µM* | .
Cc1sc2ccccc2[n+]1CCCCBr | 5% | . | 179% | .
COc1cccc(-c2nc(SCc3cc(=O)c4ccc(C)c(C)c4[nH]3)n[nH]2)c1 | 3%[57.1 µM] | . | 8%[57.1 µM] | .
Cc1ccc2cc(C3C(C#N)=C(N)Oc4c3ccc3cccnc43)c(=O)[nH]c2c1 (stereo unspecified) | 0%[57.1 µM] | 0%[46.1 µM] | 13µM* | 2%
SMILES | TrxR1 substrate | NPSR antagonist | TrxR1 inh | GALK inhibitor
COc1ccc(/C=C/c2ccnc3ccccc23)cc1 | 2% | . | 16% | .
CCc1nnc(NC(=O)c2nc(S(=O)(=O)Cc3cccc(C)c3)ncc2Cl)s1 | -3% | . | 40µM* | -3%
c1ccc(Cn2nnnc2C(c2ccncc2)N2CCOCC2)cc1 (stereo unspecified) | 1% | -6%[46.1 µM] | -5% | 0%
CCS(=O)(=O)c1ncc(Cl)c(C(=O)NCc2ccccc2)n1 | 4% | . | 5.6µM* | .
O=C1c2ccccc2NC(c2ccco2)N1O (stereo unspecified) | -1% | -3%[46.1 µM] | 40µM* | 2%
COc1cc(SC#N)ccc1N=Cc1c(C)[nH]n(-c2ccc(C)c(C)c2)c1=O | -5% | 5µM* | 4% | 1%
COc1cccc(CNC(=O)CN(c2ccc(C)cc2)S(=O)(=O)N(C)C)c1OC | 2% | . | 10% | .
N#Cc1nccnc1S(=O)(=O)c1cccs1 | 9%[57.1 µM] | ? | 0.32µM* | .
Cc1cc(NS(=O)(=O)c2ccc(NC(=S)NC(=O)c3cccnc3)cc2)no1 | -2%[57.1 µM] | 6% | -11%[57.1 µM] | 7%
O=Cc1cccc(C=O)c1 | -2% | . | 9% | .
C/C=C1\COC(C(=O)NCCN2CCOCC2)(C(F)(F)F)C=C1C=C(C)C (stereo unspecified) | 1% | . | 10µM* | .
NC(CS)C(=O)O (stereo unspecified) | 5% | . | 43% | .
O=C(c1cccs1)c1no[n+]([O-])c1C(=O)c1cccs1 | 4% | ? | 0.71µM* | -5%
COc1cc2c(NC3CCN(C)CC3)nc(N3CCCN(C)CC3)nc2cc1OCCCCCCN(C)C | 76% | . | ? | .
CN(C)S(=O)(=O)c1ccc(C(=O)NCCSc2c(-c3ccc(Cl)cc3)[nH]c3ccccc23)cc1 | -7% | . | 3% | .
CC1CCCCN1C(=O)COC(=O)CSc1ccc(C(N)=O)cc1[N+](=O)[O-] (stereo unspecified) | 6%[57.1 µM] | . | 13%[57.1 µM] | .
COc1cc2nc(N3CCN(C)CC3)nc(NC(C)C)c2cc1OC | 46% | . | ? | .
CC(C)(C)c1ccc(CN2N=Nc3ccccc3S2(=O)=O)cc1 | 3% | 10µM* | ? | 3%
Cc1ccc(Cl)cc1N1CCN(CCNC(=O)Nc2ccccc2Cl)CC1 | -7% | . | 4% | .
COc1cc(OC)c(/C=C/c2cc(/C=C/c3c(OC)cc(OC)cc3OC)[n+](C)c3ccccc23)c(OC)c1 | 4% | . | -1% | .
CCOc1ccc(CN(C(=O)c2nc(SC)ncc2Cl)C2CCS(=O)(=O)C2)cc1 (stereo unspecified) | -3% | . | 16% | .
Cc1cc(/C=N/n2cnnc2)c(C)n1-c1ccc(OCc2ccccc2F)cc1 | 6% | ? | 20% | -5%
Cc1nn(-c2ccccn2)c2c1C(=O)C(Br)CC2 (stereo unspecified) | -6% | 20% | 13µM* | -2%
CCCCn1c(N)c(C(=S)NC(=O)CC(C)(C)C)c(=O)n(C)c1=O | -6% | -2%[46.1 µM] | 40µM* | 1%
O=[N+]([O-])c1cc(S(=O)(=O)NCCN2CCOCC2)ccc1Sc1nnnn1-c1ccccc1 | -4% | -11% | 20µM* | -1%
SMILES | TrxR1 substrate | NPSR antagonist | TrxR1 inh | GALK inhibitor
CN(C)CCN(Cc1ccccc1)S(=O)(=O)c1ccc(-c2ccc(=O)[nH]n2)s1 | 11% | . | 40µM* | -1%
Cc1cc(Cn2cnc3c(cnn3C(C)(C)C)c2=O)ccc1F | 1% | . | 13% | .
COc1ccc(C(C)=O)cc1COC(=O)CCNS(=O)(=O)c1ccc(C(C)=O)cc1 | -9% | . | 40µM* | 7%
CC(c1ccccc1)N1CCN(C(=O)CCl)CC1 (stereo unspecified) | 3% | 7% | 16µM* | 0%
COC(=O)C1=C(C)N(c2cccc3ccccc23)C(=O)C1 | 0% | -10%[46.1 µM] | 25µM* | 0%
Nc1ccc(C(=O)NNC(=O)C2COc3ccccc3O2)cc1[N+](=O)[O-] (stereo unspecified) | 2%[57.1 µM] | . | -6%[57.1 µM] | .
